Structures are written as SMILES. Where “and” joins values, the source holds several entries; their conditions need not be identical. Equal values may be shown once. Inconclusive results are not listed. A structure can be active in one record and inactive in another. Values without a mark were called inactive. Calls of active or inactive are those of the source. The call rests on the fitted dose curve; in most records, active means well fitted inhibition curve with a large enough effect; inconclusive means small, poorly fitted or top-dose-only effect; inactive means flat fitted curve, though single readings scatter.

In assay [1] the test system is CRL-7250. Kind of assay: Cytotoxic Profiling of Annotated Libraries Using Quantitative High-Throughput Screening (AID 1296008). Further: potency means the concentration at half of the fitted maximal effect. On max response: on the % scale 0 is the no-effect control and ±100 the full control effect. Particulars: Five cell lines viability, CellTiter-Glo ATP luminescence, 48-72 h; max response: active compounds read low. In a few lines: (§1)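 Compounds were pin-transferred onto cells and incubated 48 or 72 hr at 37 degree Celsius, 95% humidity. CellTiter-Glo was added, plates sat 10 min at room temperature, then ATP-coupled luminescence was imaged as the viability read-out.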
A general note: In ATP-based viability assays light output follows the ATP content of the culture.

The test system of assay [2] is HEK293. Described as above. Particulars: Five cell lines viability, CellTiter-Glo ATP luminescence, 48-72 h; max response: active compounds read low. In a few lines: as §1
The subject of assay [3] is HaCat. The assay is described as above. Particulars: Five cell lines viability, CellTiter-Glo ATP luminescence, 48-72 h; max response: active compounds read low. In a few lines:
as §1

Assay [4] has as its system KB-3-1. The assay is described as above. The conditions noted are these: Five cell lines viability, CellTiter-Glo ATP luminescence, 48-72 h; max response: active compounds read low. In a few lines: as §1
Assay [5] deals with PC49. The experiment in a line: qHTS profiling for inhibitors of Plasmodium falciparum proliferation (AID 504749).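 Further: 0% = DMSO vehicle and full inhibition = artemisinin control.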 The conditions noted are these: P. falciparum in erythrocytes, SYBR Green DNA, 72 h; series mostly up to 28.7 µM. In a few lines:
(§2)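 Quantitative HTS: compounds pinned into medium, infected erythrocytes added (0.3% parasitemia, 2.5% hematocrit), 72 h culture at 37 C under 5% CO2. Saponin/Triton lysis with SYBR Green I, overnight RT, then fluorescence read.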
In general terms: In qHTS, concentration-response curves come from the screen itself.

For assay [6], the system named is SC27B. Described as above. Particulars: P. falciparum in erythrocytes, SYBR Green DNA, 72 h; series mostly up to 28.7 µM. The essentials:
as §2

Assay [7] deals with TAB109. The assay is described as above. The conditions noted are these: P. falciparum in erythrocytes, SYBR Green DNA, 72 h; series mostly up to 28.7 µM. In a few lines:
as §2

Assay [8] has as its system TAB113. The description is as above. Particulars: P. falciparum in erythrocytes, SYBR Green DNA, 72 h; series mostly up to 28.7 µM. The essentials:
as §2

The subject of assay [9] is TAB165. The description is as above. The conditions noted are these: P. falciparum in erythrocytes, SYBR Green DNA, 72 h; series mostly up to 28.7 µM. The essentials: as §2
The test system of assay [10] is W2. The description is as above. Particulars: P. falciparum in erythrocytes, SYBR Green DNA, 72 h; series mostly up to 28.7 µM. The essentials: as §2
Further: nearly all actives have a fitted effect of over 60% in size.

As for `OC[C@H]1O[C@@H](n2cnc3c2NC=NC[C@@H]3O)C[C@H]1O`, the max response in [1] was 2.48%; in assay [3] it was 1.63%; in assay [4], -3.46%. For the same molecule, the molecule was called inactive in [2].
Consider `CC1CCC(C(=O)N(c2cc(C#CC(C)(C)C)sc2C(=O)O)C2CCC(O)CC2)CC1` (stereo unspecified), for which the max response in assay [1] is -4.19% and 3.8%; in assay [2], -1.31%; in assay [4] it was -8.44% and -2.14%. Moreover, the molecule was classed as inactive in assay [3].
For the molecule `Nc1ncnc2ccccc12`, the molecule was called inactive in assay [1], in [2] and in assay [4]. Further, in assay [3], the max response is -14.1%.
Consider `COc1ccc(-c2coc3cc(O)ccc3c2=O)cc1`, for which the outcome in [1] and in assay [3] was inactive. The max response in assay [2] was -7.99%; in [4], 7.74%.
For the molecule `Cc1[nH]c(C=C2C(=O)Nc3ccc(S(=O)(=O)Cc4c(Cl)cccc4Cl)cc32)c(C)c1C(=O)N1CCC[C@H]1CN1CCCC1`, the max response in assay [1] is 1.44%; in assay [3], -4.31%; in [4], 1.95%. Further, the Potency in assay [2] was 23.5 µM (active).
Regarding `CN(C)C1CCN(C(=O)c2ccc(NC(=O)Nc3nc(N4CCOCC4)nc(N4CCOCC4)n3)cc2)CC1`, the Potency was 0.6 nM (active) in [1], 0.142 µM (active) in assay [2], 252 nM (active) in assay [3] and 50.2 nM (active) in assay [4].
As for `O=C(O)C(O)Cc1ccc(O)c(O)c1` (stereo unspecified), the results for the max response in assay [1], in [3] and in assay [4] were -24.8%, -1.88% and 5.06%, respectively. Further, the call in [2] was inactive.
As for `O=C(CCCCCCC(=O)Nc1ccccc1)NO`, the Potency is 8.41 µM (active) and 10.3 µM (active) and 11.8 µM (active) in [1]; 5.96 µM (active) and 8.33 µM (active) in [2]; 7.5 µM (active) and 9.2 µM (active) in [3]; 7.31 µM (active) and 5.8 µM (active) and 9.35 µM (active) in assay [4].
With `C[C@]12CCC3c4ccc(O)cc4CCC3C1CCC2=O` (stereo partly specified), the max response in [1] is -16.8%; in assay [2] it was -11.3%; in assay [3], -11.3%; in assay [4] it was 7.4%.
Consider `CCOC(=O)O[C@]1(C(=O)OCCl)CC[C@@H]2[C@H]3CCC4=CC(=O)C=C[C@]4(C)[C@@H]3[C@@H](O)C[C@@]21C`, for which the result in [5], in assay [7], in [1], in assay [2], in [3] and in assay [4] was inactive. Moreover, the Potency result in [6], in [8] and in assay [9] was “inactive” in each case.
In the case of `O=c1cc(CN2CCOCC2)occ1OCCCCCSc1ccnc2cc(C(F)(F)F)ccc12`, the Potency in [1] was 11.8 µM (active) and 9.2 µM (active); in assay [2], 8.33 µM (active) and 4.11 µM (active). In addition, the max response is -9.94% in [3] and -24.2% in [4].
In the case of `CN1[C@@H]2CCC[C@@H]1CC(NC(=O)c1nn(C)c3ccccc13)C2` (stereo partly specified), the max response in assay [1] is -0.159%; in [2] it was -2.4%; in [3] it was -5.72%; in assay [4], 1.46%.
Consider `O=C(O)CCC1CCC(c2cc(F)ccc2F)(S(=O)(=O)c2ccc(Cl)cc2)CC1` (stereo unspecified), for which the molecule was called inactive in assay [1], in assay [3] and in [4]. Further, in assay [2], the max response was -15.1%.
As to `O=c1c(O)c(-c2ccc(O)cc2)oc2cc(O)cc(O)c12`, the outcome in assay [1], in assay [2] and in [4] was inactive. Moreover, in assay [3], the max response is -4.55%.
For `CC(=O)O[C@]1(C(C)=O)CC[C@H]2[C@@H]3C=C(Cl)C4=CC(=O)[C@@H]5C[C@@H]5[C@]4(C)[C@H]3CC[C@@]21C`, the call in assay [5] was inactive. For the same molecule, the Potency entry in [6] is “inactive”. Moreover, the max response in assay [1] is -14.7% and -0.0221%; in assay [3], 4.62% and -21.2%; in assay [4] it was 2.19% and -8.34%. The Potency in assay [2] is 13 µM (active).
Regarding `O=C1NC(=O)C(c2ccccc2)(c2ccccc2)N1`, the result in assay [5], in assay [7] and in [1] was inactive. Also, the Potency result in [6], in assay [8], in assay [9] and in [10] was “inactive” in each case. The max response is -11.5% in assay [2], -5.29% in assay [3] and 7.95% in [4].
Regarding `Nc1ncnc2c1ncn2[C@@H]1O[C@@H](CO)[C@H](O)[C@H]1O`, the molecule was called inactive in assay [1], in assay [2], in assay [3] and in [4].
On to `CC(=O)Oc1cc2c(s1)CCN(C(C(=O)C1CC1)c1ccccc1F)C2` (stereo unspecified), for which the figures for the max response in [1], in assay [3] and in assay [4] were 4.12%, 0.622% and -10.7%, respectively. Also, the figures for the Potency in assay [2] and in assay [4] were 2.96 µM (active) and 4690 nM (active), respectively.

The values above are taken from PubChem BioAssay (NCATS).
